Laboratory results reported in PubChem BioAssay (NCATS).
Results filed as inconclusive are left out. Calls of active or inactive are those of the source. The call rests on the fitted dose curve; in most records, active means well fitted cell-killing curve with a large enough effect; inconclusive means small, poorly fitted or top-dose-only effect, or effect the other way; inactive means flat fitted curve, though single readings scatter.

tested on: CAOV3; assay: Primary qHTS to identify gynecologic anti-cancer compounds using libraries of approved drugs and bioactive compounds (AID 1345084); conditions: Gynecologic cancer cell panel viability, ATPlite luminescence, 48 h; series mostly up to 57.5 µM; activity change, negative = cytotoxicity: at the top concentration; further: nearly all actives have a fitted effect of over 55% in size
From the text: National Center for Advancing Translational Sciences [NCATS] Assay Overview: Chemotherapeutic drug responses vary from cancer to cancer and from patient to patient. These variations could be caused by a number of factors including patient genomic background, tumor mutations, tumor heterogeneity, and aspects of drug treatment. Chemotherapeutic drug resistance is also a common issue and can lead to ineffective treatment and patient death. Here we have profiled the cell killing effects of thousands of compounds to characterize the responses in three gynecological cancers, identify cancer-selective compounds, and understand the diversity of responses to these compounds from pan-cancer suppressors to single cell line selective compounds. In this assay, we screened a 7,914 compound drug library that included approved drug and bioactive compounds in six ovarian, three cervical, and […] placental cancer cell lines using the ATPlite assay for cell viability. […] The cervical cancer cell lines included HeLa, Ca Ski, and C-33 A. The placental cancer cell lines included JEG-3. HEK 293T cells were used as the control cell line to determine the selectivity index. ATPlite is a luminescence based assay reliant on the conversion of a luciferase substrate to light in the presence of ATP. As a cytotoxic compound will suppress growth and decrease the number of cells, the concentration of ATP will decrease, and less light signal will be detected in the well.
Assay Protocol Summary: 1,000 cells in 4 uL of media were dispensed into white, solid bottom 1536-well plates using a Multidrop Combi (Thermo Scientific). The Assay plates were incubated for 16 hours at 37 C with 5% CO2 in assay plates, followed by the addition of 23 nL of DMSO or drug dissolved in DMSO. Each compound was assayed in five concentrations (0.092, 0.46, 2.3, 11.5, and 57.5 uM), using the automated Wako 1536 Pin Tool workstation and incubated at 37 C with 5% CO2 48 hours. 4 uL of ATPlite, the ATP monitoring reagent, was then added to the each well of the assay plates using the Multidrop Combi reagent dispenser followed by incubation for 15 minutes at room temperature. The resulting luminescence was measured using the ViewLux plate reader.
On the % scale 0 is the no-effect control and ±100 the full control effect; potency means the concentration at half of the fitted maximal effect.

Row | SMILES | activity change, negative = cytotoxicity | Potency
1 | Cc1ccccc1-n1c(Cn2cnc3c(N)ncnc32)nc2cccc(C)c2c1=O | -1.67% (inactive) | 
2 | C1CCC(NC2CCCCC2)CC1 | 2.95% (inactive) | 
3 | Fc1cc(Br)ccc1CBr | 5.02% (inactive) | 
4 | O=[N+]([O-])c1cc([N+](=O)[O-])c2ccccc2c1 | 3.44% [at 116 µM] (inactive) | 
5 | O=C(Oc1ccc([N+](=O)[O-])cc1)N1CCC(C(O)(c2ccc3c(c2)OCO3)c2ccc3c(c2)OCO3)CC1 | -6.27% (inactive) | 
6 | Nc1ccc(Cl)cc1N | -12% [at 116 µM] (inactive) | 
7 | CCCCCCCCCCCCCCCC[N+](C)(C)C |  | 8.91 µM (active)
8 | CCN(CC)C(=O)c1ccc(C2=CC3(CCNCC3)Oc3cccc(O)c32)cc1 | 1.09% (inactive) | 
9 | CC(N[C@H]1C[C@H]1c1ccccc1)c1ccc2c(c1)OCCO2 (stereo not given in full) | 9.41% (inactive) | 
10 | CCCCC(CC)COC(=O)c1ccccc1C(=O)OCC(CC)CCCC (stereo not given) | 2.48% [at 116 µM] (inactive) | 
11 | CC(O)CN1CCN(CC(=O)[O-])CCN(CC(=O)[O-])CCN(CC(=O)[O-])CC1.[Gd+3] (stereo not given) | 3.01% (inactive) | 
12 | CC(C)(C)C(O)C(Oc1ccc(Cl)cc1)n1cncn1 (stereo not given) | -0.323% [at 116 µM] (inactive) | 
13 | C=CC(=O)NCNC(=O)C=C | 18% [at 116 µM] (inactive) | 
14 | CC(=O)Nc1ccc(OC[C@](C)(O)C(=O)Nc2ccc([N+](=O)[O-])c(C(F)(F)F)c2)cc1 | 2.43% (inactive) | 
15 | CCCCCCCCc1ccc(O)cc1 | -20.8% [at 116 µM] (inactive) | 
16 | OCCCBr | 0% [at 116 µM] (inactive) | 
17 | O=[N+]([O-])c1c2ccccc2cc2ccccc12 | 0% [at 116 µM] (inactive) | 
18 | CC(=O)NCCc1c[nH]c2ccccc12 | 15.9% (inactive) | 
19 | O=[N+]([O-])/N=C1\NCCN1Cc1ccc(Cl)nc1 | 2.37% (inactive) | 
20 | CCCCOC(=O)c1ccccc1C(=O)OCc1ccccc1 | 2.82% [at 116 µM] (inactive) | 

Row | SMILES | activity change, negative = cytotoxicity | Potency
21 | O=C(NCC1CCOCC1)c1cnc(Nc2ccc(Cl)cc2Cl)nc1C(F)(F)F | -1.47% (inactive) | 
22 | CC(Cc1ccc(O)cc1)NCC(O)c1cc(O)cc(O)c1 (stereo not given) | -4.83% (inactive) | 
23 | O=C(O)C(Cl)Cl | 2.59% (inactive) | 
24 | O=S(=O)(O)C(F)(F)C(F)(F)C(F)(F)C(F)(F)F | -3.59% [at 116 µM] (inactive) | 
25 | Nc1ccc(N=Nc2ccccc2)cc1 |  | 35.5 µM (active)
26 | CC(C)(C)NC[C@H](O)c1ccc(O)cc1Cl | 35.3% (inactive) | 
27 | CC(=O)[O][Hg][c]1ccccc1 |  | 3.55 µM (active)
28 | CCOC(=O)Nc1ccc(NCc2ccc(F)cc2)cc1N | 4.2% (inactive) | 
29 | Nc1ccc(Sc2ccc(N)cc2)cc1 | -17% [at 116 µM] (inactive) | 
30 | Oc1ccc2c3c1O[C@H]1[C@@H](O)C=C[C@H]4[C@@H](C2)NCC[C@@]341 | 2.75% [at 116 µM] (inactive) | 
31 | COc1ccc(N(C(=O)Oc2c(C)cccc2C)c2ccnc(Nc3ccc(N4CCN(C)CC4)cc3)n2)c(OC)c1 | 0.235% (inactive) | 
32 | CCCCCCCCCC(CC)c1ccc(S(=O)(=O)O)cc1 (stereo not given) | -3.47% [at 116 µM] (inactive) | 
33 | CCc1c(C(=O)C(N)=O)c2c(OCC(=O)O)cccc2n1Cc1ccccc1 | -5.44% (inactive) | 
34 | CC1(N2CCC(n3c([C@@H]4CCCNC4)nc4ccccc43)CC2)CCCCCCC1 |  | 8.91 µM (active)
35 | CC(=O)N(C)c1cccc(-c2ccnc3c(C(=O)c4cccs4)cnn23)c1 | 4.64% (inactive) | 
36 | COC(=O)c1cncn1C(C)c1ccccc1 (stereo not given) | -1.27% (inactive) | 
37 | CN[C@@H](C)[C@H](O)c1ccccc1 | -9.31% (inactive) | 
38 | Nc1ccc([N+](=O)[O-])cc1 | 4.9% [at 116 µM] (inactive) | 
39 | Cc1cc(O)ccc1Cl | -4.32% (inactive) | 
40 | COC(C)(C)CCCC(C)C/C=C/C(C)=C/C(=O)OC(C)C (stereo not given) | -0.0184% (inactive) | 
